# Results published in PubChem BioAssay AID624137 (Broad Institute, 2012).
# In all, about 31,000 compounds went through this assay and about 360 (1.2%) were called active. No rule for the calls is given here. Only a selection was taken, and actives are over-represented in it overall.
# Target: DNA-binding protein inhibitor ID-4 (Homo sapiens) (UniProt P47928)
# Experiment: PubChem AID 624137;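 also: a binder raises fluorescence above local background on the spot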
# Conditions: small molecule microarray, Flag-ID4 binding, fluorescence F/B
# DNA-binding protein inhibitor ID-4 (Homo sapiens), sequence (P47928 whole entry, looked up): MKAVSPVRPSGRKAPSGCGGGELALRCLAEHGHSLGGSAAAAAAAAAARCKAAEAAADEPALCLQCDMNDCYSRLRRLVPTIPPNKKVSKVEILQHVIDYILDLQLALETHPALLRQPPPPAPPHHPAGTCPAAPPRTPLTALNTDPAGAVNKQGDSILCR
row,SMILES,outcome
1,O=C(C[C@@H]1CC[C@H](NC(=O)Nc2cc(F)ccc2F)[C@H](CO)O1)NCc1ccncn1,inactive
2,O=C(CN1CCCC1)Nc1sc2c(c1C(=O)Nc1ccccc1)CCCC2,inactive
3,N#Cc1c(NC(=O)C2CC(Cl)=CCC2C(=O)O)sc2c1CCC2 (stereo unspecified),active
4,CCOC(=O)c1c(NC(=O)C(C)Oc2ccc3c(C)cc(=O)oc3c2)sc2c1CCC2 (stereo unspecified),inactive
5,Cn1cnc(S(=O)(=O)N[C@H]2C=C[C@H](CC(=O)NCC3CCCCC3)O[C@@H]2CO)c1,inactive
6,CC(C)NC(=O)N(C)C[C@@H]1Oc2ncc(C#CC3CC3)cc2C(=O)N([C@@H](C)CO)C[C@H]1C,inactive
7,COc1ccc(CN(C)C[C@H]2Oc3ccc(NC(=O)Cc4ccccc4)cc3CC(=O)N([C@@H](C)CO)C[C@@H]2C)cc1,inactive
8,Cc1noc(C)c1NC(=O)N[C@H]1CC[C@H](CC(=O)N2CCCCC2)O[C@@H]1CO,inactive
9,C[C@H](CO)N1C[C@H](C)[C@H](CN(C)CC2CCCC2)Oc2ncc(-c3ccc(F)cc3)cc2C1=O,inactive
10,O=C(N[C@@H]1CC[C@@H](CC(=O)N2CCc3ccccc3C2)O[C@H]1CO)C1CCC1,inactive
11,CCC(=O)N(C)C[C@H]1Oc2ncc(-c3ccc(C)cc3)cc2C(=O)N([C@@H](C)CO)C[C@@H]1C,inactive
12,O=C(C[C@@H]1C=C[C@H](NC(=O)CCN2CCCCC2)[C@H](CO)O1)NCc1ccc(Cl)c(Cl)c1,inactive
13,O=C(O)/C(=C/C(=O)c1ccc(F)cc1)Nc1ccc2[nH]c(=O)[nH]c2c1,inactive
14,c1ccc2[nH]c(CSc3nc4ccccc4[nH]3)nc2c1,inactive
15,Cc1c(NC(=O)/C(C#N)=C/c2ccccc2Cl)c(=O)n(-c2ccccc2)n1C,active
16,C[C@@H]1CN([C@@H](C)CO)S(=O)(=O)c2ccc(C#CCC3CCCC3)cc2O[C@@H]1CN(C)C,inactive
17,COc1ccccc1-c1cnc2c(c1)C(=O)N([C@H](C)CO)C[C@@H](C)[C@@H](CN(C)Cc1ccncc1)O2,inactive
18,C[C@@H]1CN([C@H](C)CO)C(=O)Cc2cc(NC(=O)Nc3ccc(F)cc3)ccc2O[C@@H]1CN(C)Cc1ccc2c(c1)OCO2,inactive
19,C[C@H](CO)N1C[C@H](C)[C@H](CN(C)C(=O)c2ccccc2)OCCCC[C@H](C)Oc2ccc(NS(C)(=O)=O)cc2C1=O,inactive
20,C[C@H](CO)N1C[C@H](C)[C@H](CN(C)Cc2ccccc2)Oc2ncc(-c3ccccc3)cc2C1=O,inactive

row,SMILES,outcome
1,COc1ccccc1-c1ccc2c(c1)O[C@H](CN(C)C(=O)c1cccnc1)[C@H](C)CN([C@@H](C)CO)S2(=O)=O,inactive
2,CC(C)NC(=O)N(C)C[C@H]1Oc2cc(-c3cncnc3)ccc2S(=O)(=O)N([C@@H](C)CO)C[C@H]1C,inactive
3,CCCN(C)C[C@@H]1Oc2ncc(-c3ccccc3F)cc2C(=O)N([C@@H](C)CO)C[C@@H]1C,inactive
4,CN1CCN(C(=O)C[C@H]2CC[C@@H](NC(=O)c3ccc4c(c3)OCO4)[C@H](CO)O2)CC1,inactive
5,C[C@@H]1CN([C@H](C)CO)C(=O)c2ccccc2-c2ccccc2CO[C@@H]1CN(C)S(=O)(=O)CC(F)(F)F,inactive
6,CCC(Oc1cccc(NC(=O)c2ccccc2[N+](=O)[O-])c1)C(=O)c1ccccc1 (stereo unspecified),inactive
7,CCCC#Cc1ccc2c(c1)O[C@@H](CN(C)CCC)[C@@H](C)CN([C@H](C)CO)S2(=O)=O,inactive
8,C[C@@H]1CN([C@@H](C)CO)S(=O)(=O)c2ccc(-c3ccc(C(=O)N(C)C)cc3)cc2O[C@@H]1CN(C)Cc1ccccc1C(=O)O,inactive
9,CNC[C@H]1Oc2cc(C#CC3CCCC3)ccc2S(=O)(=O)N([C@H](C)CO)C[C@@H]1C,inactive
10,C[C@H]1CN([C@@H](C)CO)S(=O)(=O)c2ccc(C3=CCCCC3)cc2O[C@@H]1CN(C)Cc1ccccc1,inactive
11,Cc1ccc(Cc2cncc(O)c2)cc1S(=O)(=O)O,active
12,C[C@@H]1CN([C@H](C)CO)S(=O)(=O)c2ccc(C#CCN(C)C)cc2O[C@@H]1CN(C)C,inactive
13,COCC#Cc1cnc2c(c1)C(=O)N([C@H](C)CO)C[C@@H](C)[C@@H](CN(C)Cc1ccccc1F)O2,inactive
14,C[C@@H]1CN([C@H](C)CO)C(=O)c2cc(Br)cnc2O[C@@H]1CN(C)C(=O)C1CC1,inactive
15,CC(=O)N(C)C[C@H]1Oc2ncc(-c3cccc(F)c3)cc2C(=O)N([C@@H](C)CO)C[C@H]1C,inactive
16,C[C@@H]1CN([C@H](C)CO)S(=O)(=O)c2ccc(-c3ccccc3)cc2O[C@@H]1CN(C)CC1CC1,inactive
17,CCCNC(=O)C[C@@H]1C[C@@H]2c3cc(N(C)C)ccc3O[C@@H]2[C@H](CO)O1,inactive
18,O=C(C[C@H]1C=C[C@H](NS(=O)(=O)c2ccc(F)cc2)[C@H](CO)O1)NCc1ccncn1,inactive
19,C[C@H](CO)N1C[C@H](C)[C@H](CN(C)C(=O)c2cccnc2)Oc2ncc(C3=CCCC3)cc2C1=O,inactive
20,Cc1cc(C)c(OCC(=O)Nc2cccnc2)c(Br)c1,inactive

row,SMILES,outcome
1,COC(=O)C[C@H]1CC[C@H](NC(=O)c2ccccc2)[C@@H](CO)O1,inactive
2,C[C@H]1CN([C@@H](C)CO)S(=O)(=O)c2ccc(C3=CCCC3)cc2O[C@H]1CN(C)Cc1cccc(C(=O)O)c1,inactive
3,O=C(C[C@@H]1C[C@H]2c3cc(NC(=O)C4CCOCC4)ccc3O[C@H]2[C@H](CO)O1)NCc1ccc2c(c1)OCO2,inactive
4,CC(=O)N(C)C[C@@H]1Oc2cc(-c3ccncc3)ccc2S(=O)(=O)N([C@@H](C)CO)C[C@H]1C,inactive
5,CNC[C@@H]1Oc2cc(C#CC3CCCC3)ccc2S(=O)(=O)N([C@@H](C)CO)C[C@@H]1C,inactive
6,COc1cccc(-c2cnc3c(c2)C(=O)N([C@@H](C)CO)C[C@@H](C)[C@@H](CN(C)Cc2ccc(C(=O)O)cc2)O3)c1,inactive
7,CC(=O)N(C)C[C@H]1Oc2cc(C#Cc3ccccc3F)ccc2S(=O)(=O)N([C@H](C)CO)C[C@@H]1C,inactive
8,O=C(OCCN1CCCCC1)c1cccc(COc2ccc3ccccc3c2)c1,inactive
9,CCn1c(SCC(=O)Nc2sc3c(c2C#N)CCCC3)nnc1-c1ccccc1O,active
10,CC(C)C#Cc1ccc2c(c1)O[C@H](CN(C)Cc1ccccc1)[C@H](C)CN([C@@H](C)CO)S2(=O)=O,inactive
11,CNC[C@@H]1Oc2cc(C#Cc3ccc(F)cc3)ccc2S(=O)(=O)N([C@@H](C)CO)C[C@H]1C,inactive
12,CN(C)C(=O)C[C@H]1C=C[C@@H](NC(=O)c2ccc(F)cc2)[C@@H](CO)O1,inactive
13,CC(C)NC(=O)N(C)C[C@@H]1Oc2ccc(N(C)C)cc2C(=O)N([C@@H](C)CO)C[C@H]1C,inactive
14,COc1ccccc1-c1cnc2c(c1)C(=O)N([C@@H](C)CO)C[C@H](C)[C@H](CN(C)CC1CCOCC1)O2,inactive
15,C[C@@H]1CN([C@@H](C)CO)S(=O)(=O)c2ccc(C#C[C@@H](C)O)cc2O[C@@H]1CN(C)C(=O)CN(C)C,inactive
16,COc1ccc(NC(=O)N[C@@H]2C=C[C@H](CC(=O)NC3CCC3)O[C@@H]2CO)cc1,inactive
17,CC(C)CC#Cc1cnc2c(c1)C(=O)N([C@H](C)CO)C[C@H](C)[C@@H](CN(C)Cc1ccccc1C(=O)O)O2,inactive
18,Cc1ccccc1NS(=O)(=O)c1cccc(C(=O)Nc2ccccc2[N+](=O)[O-])c1,inactive
19,CCCN(C)C[C@@H]1Oc2cc(-c3cccc(C#N)c3)ccc2S(=O)(=O)N([C@@H](C)CO)C[C@@H]1C,inactive
20,COc1ccc(CN(C)C[C@@H]2Oc3ccc(NC(=O)Nc4ccc(OC)cc4)cc3CC(=O)N([C@H](C)CO)C[C@H]2C)cc1,inactive
